G9a block – blocks human histone lysine methyltransferase G9a; Q96KQ7; G9a H3K9 monomethylation, AlphaScreen, 2 h; Potency, µM (top dose mostly 102 µM), for the others: at the highest dose activity, negative = inhibition, hits mostly inhibitors; 350,000 tested, 8.8% active; further: on the % scale 0 is the no-effect control and ±100 the full control effect; nearly all actives have a fitted effect of over 75% in size
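G9a (20 nM) preincubated 15 min RT with compounds, then 500 nM biotinylated H3K9 peptide and 20 uM SAM added; 2 h RT reaction. Monomethyl-H3K9 product detected by AlphaScreen with anti-H3K9me1 antibody, streptavidin donor and anti-rabbit IgG acceptor beads.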
L3MBTL1 inh-1 – blocks human L3MBTL1; Q9Y468; AlphaScreen L3MBTL1–H3K9me1 peptide binding; Potency, µM (titrated, usually from 57.1 µM), for inactives: top-dose activity, negative = inhibition, most hits filed as inhibitors; 230,000 tested, 0.66% active; further: on the % scale 0 is the no-effect control and ±100 the full control effect; nearly all actives have a fitted effect of over 60% in size
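Displacement of a biotinylated histone H3(1-15) peptide monomethylated at Lys9 (75 nM) from L3MBTL1 (50 nM) was measured by AlphaScreen after a 30 min room-temperature compound incubation; cefsulodin titration served as intraplate control.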
Sfp PPTase inh – Sfp phosphopantetheinyl transferase inhibition; Biochemical Sfp PPTase activity, qHTS; Potency, µM, inactives show largest response in the series, negative = inhibition, most hits filed as inhibitors; 310,000 tested, 3.5% active; Q9F4F7;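 further: the enzyme is Sfp with the accession as filed and its product quenches rhodamine fluorescence; 0% = enzyme reaction without inhibitor and -100% = no enzyme wells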
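Compounds were incubated with enzyme (final 15 nM) for 15 min at room temperature before substrate addition started the reaction. Fluorescence at 525 nm excitation, 598 nm emission was recorded immediately and after 30 minutes.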
JMJD2A Tudor inh – inhibitors of human JMJD2A Tudor domain; O75164; AlphaScreen JMJD2A-Tudor / H3K4me3 peptide binding; Potency, µM (series often up to 114 µM), inactives show top-dose activity change, negative = inhibition, actives largely listed as inhibitors; 390,000 tested, 4.4% active; further: on the % scale 0 is the no-effect control and ±100 the full control effect; nearly all actives have a fitted effect of over 50% in size
HP1b chromo inh – blocks HP1-beta chromodomain binding to methylated histone tails | P83916 | AlphaScreen HP1-beta / biotin-H3K9me3 peptide binding | Potency, µM (series often up to 114 µM), inactives show at the highest dose activity change, negative = inhibition, actives largely listed as inhibitors | 390,000 tested, 0.56% active | AID 540317; further: nearly all actives have a fitted effect of over 70% in size
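HP1-beta protein (50 nM final) preincubated 30 min at room temperature with biotinylated H3(1-18)K9me3 peptide (50 nM) in PBS pH 7.4, 0.01% Tween-20, then compound added for 30 min. AlphaScreen streptavidin donor/nickel chelate acceptor beads (10 ug/mL final), 30 min dark, luminescence read.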
BAZ2B block – BAZ2B (human) inhibition | AlphaScreen BAZ2B-H3K14Ac peptide displacement | Potency, µM (highest dose often 114 µM), inactives show at the top dose activity change, negative = inhibition, usual class: inhibitors | 360,000 tested, 4.4% active; further: on the % scale 0 is the no-effect control and ±100 the full control effect; nearly all actives have a fitted effect of over 60% in size
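Compounds, titrated to a top concentration of 110 uM, were incubated 30 min at room temperature with preformed BAZ2B/acetyl-K14 H3 peptide complex (50 nM each). Proximity signal was measured by AlphaScreen after 20 min with beads.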
L3MBTL1 inh-2 – blocks human L3MBTL1 methyl-lysine binding. Potency, µM, most hits filed as inhibitors. L3MBTL1 methyl-lysine binding inhibition, biochemical qHTS. 500 tested, 91% active. shares compounds with L3MBTL1 inh-1; further: nearly all actives have a fitted effect of over 70% in size
AlphaScreen ctr2 – interferes with AlphaScreen signal in L3MBTL1 counterscreen | shares compounds with L3MBTL1 inh-1 | AlphaScreen counterscreen, signal inhibition | Potency, µM (doses to about 57.1 µM), without a hit: top-dose activity change, negative = inhibition, actives largely listed as inhibitors | 500 tested, under 10 active | AID 602224; further: 0% is about no effect
Starred values were filed as active, the others as inactive; ? = inconclusive; . = no result shown; [ ] = remark or other dose. Compounds with a hit are over-represented: about 12% of the library has one in this group of screens. The call rests on the fitted dose curve; in most records, active means well fitted curve in the direction sought with a large enough effect; inconclusive means small, poorly fitted or top-dose-only effect, or another doubt; inactive means no such curve, though single readings can be large; an effect the other way counts as inactive or inconclusive. Potency means the concentration at half of the fitted maximal effect.

SMILES	G9a block	L3MBTL1 inh-1	Sfp PPTase inh	JMJD2A Tudor inh	HP1b chromo inh	BAZ2B block	L3MBTL1 inh-2	AlphaScreen ctr2
CCOC(=O)c1c(S(=O)(=O)N2CCN(c3ccccc3OC)CC2)c(C)n(C)c1C	-20%[59 µM]	.	.	-34%	-16%	-1%[57.1 µM]	.	.
Cc1sc(NC(=O)c2sc3nc4c(C)cccc4cc3c2N)c(C#N)c1C	-89%[2.33 µM]	18µM*	?	-31%	11%	?	6.7*	-2%
COc1ccc(C2c3c(-c4ccccc4O)n[nH]c3C(=O)N2Cc2ccco2)cc1 (stereo not drawn)	-37%[59 µM]	.	-29%	?	-15%	35µM*	.	.
O=S(=O)(CCc1ccccc1)c1nnnn1-c1ccccc1	.	.	27%	.	.	.	.	.
CCN(CC)c1ccc(/C=N/NC(=O)Cc2cccs2)cc1	?	-12%	-4%	?	-26%	?	.	.
COC(=O)\C(C(C)=O)=C(/C=C/C=C/C=C/N(C)C)N(C)C	32µM*	7.1µM*	-18%	11µM*	?	18µM*	3*	?
CNC(=O)c1c(NC(=O)/C=C/c2ccccc2)sc2c1CCC2	-12%[59 µM]	.	.	-29%	1%[57 µM]	-20%	.	.
CCN(C(=O)c1cc2c(=O)oc3ccc(C)cc3c2s1)c1ccccc1F	2%[59 µM]	.	.	13%	56%	1%	.	.
C[C@H](CO)NC(=O)[C@H]1C[C@@H]1[C@H](NP(=O)(c1ccccc1)c1ccccc1)c1ccccc1	.	.	-4%	.	.	.	.	.
CC(=O)Nc1ccc(C(=O)/C=C/c2ccco2)cc1	10µM*	32µM*	13µM*	?	-26%	56µM*	9.5*	-10%
CC1=NOC(=O)/C1=C\c1ccc(-c2ccc(Br)cc2C(=O)O)o1	.	22µM*	?	-15%	-5%	?	27*	2%
c1coc(-c2nc3ccccc3nc2-c2ccco2)c1	8.9µM*	32µM*	14µM*	?	5%	71µM*	?	10%
COc1cc(/C=C2\CCc3c2nc2ccccc2c3C(=O)O)cc(OC)c1OC	14µM*	4µM*	?	89µM*	-26%	45µM*	1.5*	0%
COc1ccc(S(=O)(=O)N2CCN(C(=O)c3cc4c(s3)CCC4)CC2)cc1	.	3.5µM*	.	7.9µM*	?	.	3.4*	-5%
COC(=O)Cc1cc(=O)n(-c2nc3ccccc3[nH]2)[nH]1	6%[59 µM]	13µM*	22%	18µM*	27%	7.9µM*	6.7*	?
CCOC(=O)c1c(NC(=O)c2cc(=O)c3cc(C)ccc3o2)sc2c1CCCC2	-1%[59 µM]	.	.	-2%	42%	-3%	.	.
O=C(Nn1cc(C(=O)Nc2ccccc2F)c2ccccc2c1=O)c1cnccn1	-18%	40µM*	7%	28µM*	23%	28µM*	?	36%
Cc1ccccc1CN1C(=O)c2ccccc2Sc2ccc(C(=O)OCc3ccco3)cc21	-28%[59 µM]	.	.	-15%	17%[57 µM]	-19%	.	.
C=CCn1c(SCC(=O)c2c(N)n(C3CC3)c(=O)[nH]c2=O)nnc1-c1ccc(OC)cc1	?	5%	.	-6%	1%	8%	.	.
CC1CN(Cc2c(O)ccc3c(=O)c(-c4ccccc4)coc23)CC(C)O1 (stereo not drawn)	-9%	4%	13%	-4%	19%	-9%	.	.
COC(=O)c1ccccc1NC(=O)CSc1nc(N)cc(=O)[nH]1	50µM*	25µM*	6%	?	?	56µM*	11*	?
NC(N)=NS(=O)(=O)c1ccc(NC(=S)NC(=O)/C=C/c2ccccc2)cc1	.	0%	2%	-5%	38%	-3%	.	.
Cc1cccn2c(=O)c3cc(C(=O)NCc4cccnc4)c(=N)n(CC4CCCO4)c3nc12 (stereo not drawn)	-5%	.	16%	-11%	19%	3%	.	.
O=C(Oc1ccccc1F)c1ccc2c(=O)n3c(nc2c1)CCC3	63µM*	35µM*	.	-12%	18%	-1%	?	9%
C/C=C/c1ccc(OCCCCOc2ccc(OC)cc2)c(OC)c1	75%[59 µM]	42%	?	22%	28%	43%	.	.
SMILES	G9a block	L3MBTL1 inh-1	Sfp PPTase inh	JMJD2A Tudor inh	HP1b chromo inh	BAZ2B block	L3MBTL1 inh-2	AlphaScreen ctr2
c1ccc2c(c1)OCC(c1nn3c(Cn4nnc5ccccc54)nnc3s1)O2 (stereo not drawn)	5µM*	35µM*	2.5µM*	?	?	50µM*	?	6%
Cc1cc2oc(=O)cc(-c3ccccc3)c2c(C)c1-c1cccc(N)c1	-3%	.	-2%	.	.	.	.	.
O=C(c1ccco1)N1CCC2(CC1)CN(c1ccc(-c3ccccc3)cc1)C2	-1%[12.7 µM]	.	-1%	.	.	.	.	.
COc1ccc(/C=N/NC(=O)COc2cccc3cccnc23)cc1OC	3%	.	13%	-32%	73%	-25%	.	.
COc1ccccc1NC(=O)CSCc1cc(=O)c2c(C)cc(C)cc2[nH]1	0%[59 µM]	.	.	-6%	33%[57 µM]	3%	.	.
COc1cc(/C=C2/CC/C(=C/c3ccc(O)c(OC)c3)C2=O)ccc1O	?	-14%	?	-19%[11.4 µM]	-7%	?	.	.
